The values that follow come from the supplement of paper PMC6555819.

The subject of one assay is LXRb:RXRa (NR concentration 270 nM, RXRa partner concentration 90 nM). Description: PBM binding z-score (relative to random genomic background probes); higher = stronger binding; sequences stand for … in GC…GCGATTGACAGCGTAGAATGAAGG
In a few lines: (§1)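 On custom Agilent 4×180K arrays, double-stranded probes with 34-nt variable regions carried direct-repeat seeds, single-nucleotide variants, half-site ablations or random human genomic background. Ligand-free nuclear receptor dimers were applied for 1 h, and binding was read with antibodies against each partner (one per run). Binding z-scores come from regression-normalized fluorescence, with the random background probes as reference.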
ATCTCTAGGTAAAGATAGTTCGGTGAATGCAAAT came in with a PBM binding z-score of 0.0902.

As to TCTAGCAGTCCAGAGGGTCACTCAAGAGGTACGG, the PBM binding z-score came to 1.19.

For the sequence CCTAGCAGGCCAATCTGGGACACTCAAGGCTTGA, the PBM binding z-score was -1.13.

For TCTGACAGGTGAAGGTAACTCAGGTACGCAGTCG, the PBM binding z-score worked out at 0.856.

For TATACAGGCTCAAAGGCCAGAGTACGAATGTCGA, the PBM binding z-score was -0.265.

For GGAACGAGGGCATTCGAGTTAATAGCATGGCGAT, the PBM binding z-score came to 0.179.

As to CCTACTGGGCCAATGGTCATTGATTCCAATGCTC, the PBM binding z-score is -0.531.

GCTGCTAGGTCAACTGATGGTCGGCTAAAGCTCG returned a PBM binding z-score of 1.89.

With ACTCGGAGGACCAAGGTCAGAGCTACGCCAGTGA, the PBM binding z-score came out at 0.779.

For the sequence GGAACGAAGGCAAAGTTGATAGCATCTGTCGACG, the PBM binding z-score is -0.769.

Regarding GGAACGAGGGCATGCGAGTTGATAGCATGGCGAT, the PBM binding z-score was -0.143.

Regarding TCTTGTAGATCACGCAGGTTAAGAAAGCCTGAGT, the PBM binding z-score came to 0.551.

Turning to TCTTGTAGAACAAGCAGGTTAAGAAAGCCTGAGT, the PBM binding z-score was -0.0832.

AATACCGGGTCATCGTAGGCCAGAGTACGCACAG: the PBM binding z-score came to 3.93.

Consider CCTAGCAGGCCAATCTGAGTCACTCAAGGCTTGA, for which the PBM binding z-score is -0.644.

On to AGTCAAAGTTCATCTAGGTAAGGTAAGATATGCT, for which the PBM binding z-score stood at 4.05.

AGAACAAGGGCAATGAGTTGATAGCACGGGTGGC: the PBM binding z-score came out at 0.0189.

In the case of CAAACTAGGGCACAGAGGTCAAAGTCCGTGCGTA, the PBM binding z-score worked out at 4.88.

For the sequence ATCGAAAGGTCGACGGGGTGAGTATACACCGTTT, the PBM binding z-score was 3.23.

On to TAGCCGAGGTCATGGGCCAGTATACCACGCGAAC, for which the PBM binding z-score turned out to be 4.99.

Consider TCTAGTTGGTCACGGAGGTAACACACGACGGGTA, for which the PBM binding z-score amounted to 0.404.

Take CCTACTGGGCCAGGGTCATTGATCAGTCAAAGCA: the PBM binding z-score was determined as 2.58.

As to TCTGCTAGGTCAACGATGGACAGCTAATCTGCTA, the PBM binding z-score worked out at 1.28.

For the sequence TCATATAGGTAAAGGTTAAAGTCGAACGATATGA, the PBM binding z-score is 2.89.

ACTAGTAGGCCAAGTTTGGGTCACTCAAACAAAG: the PBM binding z-score came to 0.884.

In the case of TCTTGTAGAACAGCAGGTTAAGAAAGCTGGCCAA, the PBM binding z-score is -0.0015.

On to CCTATTAGTTGACCATAAGGGCTACCGAAGCTCG, for which the PBM binding z-score amounted to 0.131.

GCAGACAGGTGAAACGCGGGTAACTCAGGGTGGC: the PBM binding z-score was -0.193.

Regarding CCTAGTTGGTCAGGAGGTCAAACACCGGATATGA, the PBM binding z-score was 4.03.

Take TCGAGTAGGTTACAAATGGGGCATTCAGCTTTCT: the PBM binding z-score was determined as 1.01.

Take GCTGCTAGGTCAGGTAGGTCAGCTAACGGGTACG: the PBM binding z-score is 1.43.

CCTAGTTGGTGAAGGTCACACACGCTATAGGTAC showed a PBM binding z-score of 3.42.

On to CTACCAAGGTGAACAAGGCCGTTGATTACTATTC, for which the PBM binding z-score was 0.646.

The sequence TATACAGGGTCAAAGGCCAGAGTCCGAATGTCGA yielded a PBM binding z-score of 4.71.

CGTCCAAGGTCAAAGGTCAGTGTAGAGATGACGG: the PBM binding z-score amounted to 6.49.

On to GTACGAAGGTGAATAGGTCGTTGATGAGTAGGCG, for which the PBM binding z-score is 0.505.

CCTTACGGGTCAAGGTTATAGTACGGGTGGTACG showed a PBM binding z-score of 3.24.

ACAATGAGGTTATTAAGATCAGGGAATTGCGGTC showed a PBM binding z-score of 1.26.

TCGAGTAGGTTACCAATGGGGCACTCAGCTTTCT had a PBM binding z-score of 0.379.

In the case of CCTACTGGGCCATTCAGAGGTCCTTGATCATATG, the PBM binding z-score was -0.597.

Another assay relates to LXRb homodimer (NR concentration 270 nM). The assay is described as above. In a few lines: as §1
In turn, ATCTCTAGGTAAAGATAGTTCGGTGAATGCAAAT had a PBM binding z-score of 0.531.

For the sequence TCTAGCAGTCCAGAGGGTCACTCAAGAGGTACGG, the PBM binding z-score was -1.12.

With CCTAGCAGGCCAATCTGGGACACTCAAGGCTTGA, the PBM binding z-score is -0.814.

As for TCTGACAGGTGAAGGTAACTCAGGTACGCAGTCG, the PBM binding z-score is -0.258.

Consider TATACAGGCTCAAAGGCCAGAGTACGAATGTCGA, for which the PBM binding z-score is -0.0867.

Regarding GGAACGAGGGCATTCGAGTTAATAGCATGGCGAT, the PBM binding z-score was -0.759.

Consider CCTACTGGGCCAATGGTCATTGATTCCAATGCTC, for which the PBM binding z-score was -0.674.

For GCTGCTAGGTCAACTGATGGTCGGCTAAAGCTCG, the PBM binding z-score is -0.133.

Take ACTCGGAGGACCAAGGTCAGAGCTACGCCAGTGA: the PBM binding z-score was -0.603.

With GGAACGAAGGCAAAGTTGATAGCATCTGTCGACG, the PBM binding z-score is -1.04.

Take GGAACGAGGGCATGCGAGTTGATAGCATGGCGAT: the PBM binding z-score is -1.37.

Consider TCTTGTAGATCACGCAGGTTAAGAAAGCCTGAGT, for which the PBM binding z-score was -0.17.

For the sequence TCTTGTAGAACAAGCAGGTTAAGAAAGCCTGAGT, the PBM binding z-score was -0.582.

Consider AATACCGGGTCATCGTAGGCCAGAGTACGCACAG, for which the PBM binding z-score was 0.968.

Consider CCTAGCAGGCCAATCTGAGTCACTCAAGGCTTGA, for which the PBM binding z-score is -0.64.

As to AGTCAAAGTTCATCTAGGTAAGGTAAGATATGCT, the PBM binding z-score stood at 1.73.

With AGAACAAGGGCAATGAGTTGATAGCACGGGTGGC, the PBM binding z-score amounted to 0.008.

In the case of CAAACTAGGGCACAGAGGTCAAAGTCCGTGCGTA, the PBM binding z-score is 1.2.

Consider ATCGAAAGGTCGACGGGGTGAGTATACACCGTTT, for which the PBM binding z-score came to 0.368.

TAGCCGAGGTCATGGGCCAGTATACCACGCGAAC gave a PBM binding z-score of 0.79.

The sequence TCTAGTTGGTCACGGAGGTAACACACGACGGGTA registered a PBM binding z-score of 0.515.

Regarding CCTACTGGGCCAGGGTCATTGATCAGTCAAAGCA, the PBM binding z-score was -1.02.

Regarding TCTGCTAGGTCAACGATGGACAGCTAATCTGCTA, the PBM binding z-score was -0.137.

For the sequence TCATATAGGTAAAGGTTAAAGTCGAACGATATGA, the PBM binding z-score worked out at 0.157.

Consider ACTAGTAGGCCAAGTTTGGGTCACTCAAACAAAG, for which the PBM binding z-score is -0.17.

For TCTTGTAGAACAGCAGGTTAAGAAAGCTGGCCAA, the PBM binding z-score is -0.898.

Sequence CCTATTAGTTGACCATAAGGGCTACCGAAGCTCG showed a PBM binding z-score of 0.649.

For the sequence GCAGACAGGTGAAACGCGGGTAACTCAGGGTGGC, the PBM binding z-score is -1.11.

Sequence CCTAGTTGGTCAGGAGGTCAAACACCGGATATGA gave a PBM binding z-score of 1.06.

Consider TCGAGTAGGTTACAAATGGGGCATTCAGCTTTCT, for which the PBM binding z-score was -0.699.

As to GCTGCTAGGTCAGGTAGGTCAGCTAACGGGTACG, the PBM binding z-score was -0.161.

Regarding CCTAGTTGGTGAAGGTCACACACGCTATAGGTAC, the PBM binding z-score was 0.755.

Regarding CTACCAAGGTGAACAAGGCCGTTGATTACTATTC, the PBM binding z-score was -0.622.

For TATACAGGGTCAAAGGCCAGAGTCCGAATGTCGA, the PBM binding z-score worked out at 2.55.

Consider CGTCCAAGGTCAAAGGTCAGTGTAGAGATGACGG, for which the PBM binding z-score came out at 1.91.

For the sequence GTACGAAGGTGAATAGGTCGTTGATGAGTAGGCG, the PBM binding z-score was -0.557.

Take CCTTACGGGTCAAGGTTATAGTACGGGTGGTACG: the PBM binding z-score came out at 0.225.

ACAATGAGGTTATTAAGATCAGGGAATTGCGGTC came in with a PBM binding z-score of 0.952.

Take TCGAGTAGGTTACCAATGGGGCACTCAGCTTTCT: the PBM binding z-score was -0.732.

For CCTACTGGGCCATTCAGAGGTCCTTGATCATATG, the PBM binding z-score was -0.529.
